Compound activity (PubChem)
Only some compounds are listed: those with a hit (about 11% of all), similar ones and a draw of the others.
NIH3T3 tox = kills NIH 3T3 cells | NIH 3T3 viability, CellTiter-Glo ATP luminescence, 48-72 h | Potency, µM (doses to about 96.7 µM), hits mostly inhibitors | 94,000 compounds, 4.3% hits | AID 1345082; also: nearly all actives have a fitted effect of over 55% in size
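Luminescent ATP readout (CellTiter-Glo, 10 min RT) after 48 or 72 hr compound exposure of NIH 3T3 cells seeded at 400 cells/well in 1536-well format; quantitative HTS.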
HEK293 tox = cytotoxic compounds in HEK 293 cells; Potency, µM (titrated, usually from 115 µM), actives largely listed as inhibitors; HEK 293 viability, ATP luminescence (CellTiter-Glo), 48-72 h; 94,000 compounds, 6.6% hits; also: nearly all actives have a fitted effect of over 60% in size
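Cytotoxicity was scored by loss of ATP-coupled luminescence (CellTiter-Glo) in HEK 293 cells. Compound treatment ran 48 or 72 hr at 37 degree Celsius, 5% CO2, 95% humidity.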
NPR1 antag = antagonists of human natriuretic peptide receptor Npr1 | P16066 | HEK293 hNpr1 GloSensor cGMP, ANP-stimulated luminescence | Potency, µM (titrated, usually from 46.3 µM), actives largely listed as inhibitors | 76,000 compounds, 1.6% hits | AID 1347048; calls by dose curve; also: nearly all actives have a fitted effect of over 60% in size
Target sequence (P16066 whole entry, looked up): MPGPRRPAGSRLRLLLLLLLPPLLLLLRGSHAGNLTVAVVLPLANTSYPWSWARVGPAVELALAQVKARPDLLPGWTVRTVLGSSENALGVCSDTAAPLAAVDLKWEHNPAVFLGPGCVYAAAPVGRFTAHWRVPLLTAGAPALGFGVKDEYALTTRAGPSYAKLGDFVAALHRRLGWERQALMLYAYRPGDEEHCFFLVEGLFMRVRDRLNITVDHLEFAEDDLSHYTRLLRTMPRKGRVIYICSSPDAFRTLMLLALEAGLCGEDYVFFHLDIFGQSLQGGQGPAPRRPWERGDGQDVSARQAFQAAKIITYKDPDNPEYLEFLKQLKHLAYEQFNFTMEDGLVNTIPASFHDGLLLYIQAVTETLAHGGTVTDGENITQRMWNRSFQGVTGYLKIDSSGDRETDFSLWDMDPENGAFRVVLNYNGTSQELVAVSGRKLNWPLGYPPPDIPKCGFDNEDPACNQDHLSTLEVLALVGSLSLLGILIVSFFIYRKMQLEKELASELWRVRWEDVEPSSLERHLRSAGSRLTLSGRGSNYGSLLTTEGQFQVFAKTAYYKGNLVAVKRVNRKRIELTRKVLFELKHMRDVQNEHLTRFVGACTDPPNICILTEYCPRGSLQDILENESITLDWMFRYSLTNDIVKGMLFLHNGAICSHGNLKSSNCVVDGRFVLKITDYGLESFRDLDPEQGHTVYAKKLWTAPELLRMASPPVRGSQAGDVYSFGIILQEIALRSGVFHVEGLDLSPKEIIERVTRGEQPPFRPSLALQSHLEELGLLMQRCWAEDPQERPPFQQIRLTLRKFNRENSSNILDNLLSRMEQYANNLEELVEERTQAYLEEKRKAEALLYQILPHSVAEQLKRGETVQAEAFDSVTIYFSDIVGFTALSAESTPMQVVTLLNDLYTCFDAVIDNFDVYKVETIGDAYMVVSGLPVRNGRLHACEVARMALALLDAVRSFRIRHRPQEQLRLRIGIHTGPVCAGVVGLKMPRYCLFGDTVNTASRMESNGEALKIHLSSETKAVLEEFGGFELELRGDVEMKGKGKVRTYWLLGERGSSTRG
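Compound pre-incubated 30 min at room temperature on GloSensor-loaded HEK293 cells stably carrying hNpr1 and the pGS-40F cGMP biosensor. Stimulation uses hNppA at 0.1 nM final; luminescence is taken at baseline and 20 min post-agonist.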
Luciferase inh = blocks purified firefly luciferase enzyme activity | 76,000 compounds, 2.5% hits | P08659 | Potency, µM (series often up to 115 µM), hits mostly inhibitors | purified P. pyralis luciferase, luminescence, biochemical; also: nearly all actives have a fitted effect of over 65% in size
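Purified 10nM P. pyralis luciferase with 10uM D-luciferin and 10uM ATP in 50mM Tris acetate pH 7.5, 10mM Mg acetate, 0.01% Tween-20, 0.05% BSA. qHTS titration; luminescence read by CCD imager.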
Of the large screens only hits and unclear results are named; the others gave an inactive call. Unless noted, calls follow the shape of the dose curve; as a rule, active = well fitted curve in the direction sought with a large enough effect; inconclusive = small, poorly fitted or top-dose-only effect, or another doubt; inactive = no such curve, though single readings can be large; an effect the other way counts as inactive or inconclusive.

O=C(NCCN[S+](=O)([O-])c1cccc(C(F)(F)F)c1)c1cccc(-c2ccsc2)c1	NIH3T3 tox 39.8µM, HEK293 tox inconclusive (no result: NPR1 antag, Luciferase inh)
Cc1cnc(-c2ccncc2)n1CC1CN(Cc2cccnc2)C1	none (no result: NPR1 antag, Luciferase inh)
O=C(C1CCCCC1)N1CCC2(CC1)CC(N(Cc1ccc(F)cc1)C1CC1)CCO2 (stereo not given)	NIH3T3 tox inconclusive, HEK293 tox 44.7µM
O=C(Nc1cccc(-n2cccn2)c1)C1CCCN(Cc2cccc(F)c2F)C1 (stereo not given)	NIH3T3 tox inconclusive, HEK293 tox 32µM
COc1ccccc1-c1cc(C(=O)NCc2cccc(Cl)c2)nn2cccc12	NIH3T3 tox inconclusive, HEK293 tox 45µM (no result: NPR1 antag, Luciferase inh)
COCc1ccc2c(c1)c(OC(C)(C)C(=O)Nc1ccccn1)nn2Cc1cccc(OC)c1	NIH3T3 tox inconclusive, HEK293 tox inconclusive
Fc1ccc(OC2CN(Cc3cccc4ccccc34)C2)c(F)c1	HEK293 tox inconclusive (no result: NPR1 antag, Luciferase inh)
COC(=O)N(C)Cc1cccc(N2CCN([S+](=O)([O-])c3c(Cl)cccc3Cl)CC2)c1F	NIH3T3 tox inconclusive, HEK293 tox 14µM (no result: NPR1 antag, Luciferase inh)
COCCn1cc2c3c(cccc31)CN(C(=O)c1cccc(C(F)(F)F)c1)CC2	NIH3T3 tox 31.6µM, HEK293 tox inconclusive
O=C(c1ccc(F)c(F)c1)N1CCN(c2cc(-c3ccc(Cl)cc3)[nH]n2)CC1	NIH3T3 tox 35.5µM, HEK293 tox inconclusive, NPR1 antag inconclusive
Cc1ccc(-c2noc([C@@H]3C[C@@H](O)CN3Cc3cccc(OC(F)(F)F)c3)n2)cc1F	NIH3T3 tox inconclusive, HEK293 tox inconclusive
CC1(COc2ccc3[nH]ccc3c2)COc2ccc(C(=O)NCc3ccco3)cc2N1 (stereo not given)	NIH3T3 tox inconclusive, HEK293 tox 100µM
COc1ccc(Cl)cc1S(=O)(=O)N1CCC(c2c[nH]c3c(C)cccc23)CC1	NIH3T3 tox inconclusive, HEK293 tox inconclusive
Cc1cc(Cl)ccc1-n1nc(C)c([C@@H]2C=C[C@@H](NC(=O)CCCC(=O)O)C2)c1C	Luciferase inh inconclusive
CCN1c2cc(C(=O)NC3CCCCCC3)ccc2C(=O)N2CCCCC21 (stereo not given)	HEK293 tox inconclusive
Cc1ccc(C(=O)N(CC(C)C)CC2CN(C(=O)Nc3cccc(Cl)c3)CCO2)cc1 (stereo not given)	NIH3T3 tox inconclusive, HEK293 tox 40µM
CCOc1ccc(NC(=O)Cn2c(-c3ccc(Cl)cc3)nc(C)c(CCO)c2=O)cc1	none
CC1=C[C@@H](CN2CCN(C)CC2)[C@H](C(C)C)C[C@H]1Cc1nnc(-c2ccc(C)cc2)o1	NIH3T3 tox 22µM, HEK293 tox 28µM
O=C(c1ccc(Br)o1)N1CCCN(c2cc(-c3ccc(Cl)cc3)[nH]n2)CC1	NIH3T3 tox 39.8µM, HEK293 tox inconclusive, NPR1 antag inconclusive
COC(=O)N1CCC(C(=O)N2CCC(c3nc4ncccc4[nH]3)CC2)CC1	none (no result: NPR1 antag, Luciferase inh)
CC(C)NC(=O)c1ccc2c(c1)C1(CCN(CC3CC3)C1)CN2Cc1ccccc1 (stereo not given)	NIH3T3 tox 89µM, HEK293 tox inconclusive
O=C1CCC2(CNC(=O)c3ccco3)CCCC=C2N1 (stereo not given)	none
CC(C)CC(=O)N1C(C(=O)NCC2CCCO2)COC12CCC(C)CC2 (stereo not given)	none
COc1ccccc1-c1cc(C(=O)NC(C)C)nn2cccc12	none (no result: NPR1 antag, Luciferase inh)
CC(=O)N(C1CC1)C1CCOC2(CCN(C(=O)c3nccc4ccccc34)CC2)C1 (stereo not given)	none
CCN1c2cc(C(=O)Nc3cc(F)ccc3F)ccc2C(=O)N2CCCCCC21 (stereo not given)	NIH3T3 tox inconclusive, HEK293 tox inconclusive
COc1ccc(Nc2cc3c(cn2)CN(CCc2ccccc2)CCN3)cn1	NIH3T3 tox 50µM, HEK293 tox 63µM
O[C@@H]1C[C@@H](c2nc(-c3ccccc3)no2)N(Cc2cccc(OC(F)(F)F)c2)C1	NIH3T3 tox inconclusive, HEK293 tox inconclusive, Luciferase inh 71µM
COc1cccc(CN2CCc3c(cc(C(=O)Nc4cccc(C)c4C)n3C)C2)c1	NIH3T3 tox inconclusive, HEK293 tox 40µM, Luciferase inh 22µM
CC(C)C[C@@H]1N[C@H](C(=O)NCc2cccnc2)Cc2c[nH]c3cccc1c23	NIH3T3 tox inconclusive, HEK293 tox 25.1µM
COc1ccc(-c2cn(C)c(=O)n3cc(CN(C)C)nc23)c(C(F)(F)F)c1	HEK293 tox inconclusive
O=C(NC1CCCCCC1)c1nc2sccn2c1-c1ccc(F)cc1	NIH3T3 tox inconclusive (no result: NPR1 antag, Luciferase inh)
COc1ccccc1Oc1ncccc1CNC1CCCC1	none
Cc1cccc(-c2cccc(CN3CCC(NC(=O)c4cccc(Cl)c4)CC3)c2)c1	NIH3T3 tox 20µM, HEK293 tox 28µM (no result: NPR1 antag, Luciferase inh)
Cc1ccc(OCc2nc(C3CCN(C(=O)Cn4nc(C)cc4C)CC3)no2)cc1	none
CC(C)(C)C(=O)N1CCC(F)(c2nc(-c3ccncc3)no2)CC1	HEK293 tox inconclusive
Cc1ccc(C(=O)N2CCCN(c3cc(-c4ccc(Cl)cc4)[nH]n3)CC2)cc1C	NIH3T3 tox 35.5µM, HEK293 tox inconclusive
O=C(NCCc1ccccc1F)c1ccc2nnc(-c3cccc(C(F)(F)F)c3)n2c1	NIH3T3 tox 35µM, HEK293 tox inconclusive (no result: NPR1 antag, Luciferase inh)
CC(C)N1C(=O)C(CC(=O)NCC2CCN(Cc3ccccc3F)CC2)=C2CCCCC21 (stereo not given)	none
CCC(=O)NCc1cccnc1Oc1ccccc1OC	none
COc1ccc(Nc2n[nH]c(C(O)c3cccc(C(F)(F)F)c3)n2)cc1OC (stereo not given)	HEK293 tox inconclusive
Cc1cccc(-c2cccc(CN3CCC(NC(=O)Cc4cccc(Cl)c4)CC3)c2)c1	NIH3T3 tox 14µM, HEK293 tox 20µM (no result: NPR1 antag, Luciferase inh)
COc1ccc(NC(=O)Cn2c(=O)n(-c3cccc(C)c3)c(=O)c3c2cc(C)n3C)cc1OC	NIH3T3 tox inconclusive, HEK293 tox inconclusive
COc1ccc(Nc2ccnc(N3CCN(C(=O)c4ccc(Cl)cc4)CC3)n2)cc1	HEK293 tox 18µM (no result: NPR1 antag, Luciferase inh)
CN1CCCC1COc1ccc2c(n1)CN(Cc1ccc(F)cc1)C(=O)CO2 (stereo not given)	NIH3T3 tox inconclusive
COc1ccc(OC)c(CN2CCNc3cnc(Nc4cccnc4)cc3C2)c1	NIH3T3 tox inconclusive, HEK293 tox inconclusive
O=C1NCCCCCN(C(=O)NCc2ccc(F)cc2)[C@H]2CCCC[C@@H]12	none
COc1cccc(-c2ccc(C(=O)N3CCC(NC(=O)c4ccc(C(F)(F)F)cc4)CC3)cc2)c1	HEK293 tox inconclusive (no result: NPR1 antag, Luciferase inh)
c1ccc(-c2nnc([C@H]3CCN(Cc4ccco4)C3)o2)cc1	HEK293 tox inconclusive, Luciferase inh 50.1µM
CN1C[C@@H](NC(=O)c2ccc(F)cc2)C[C@H]1c1nc(-c2ccc3c(c2)OCO3)no1	NIH3T3 tox inconclusive, HEK293 tox 79µM
COc1cccc(Nc2ncc3c(n2)C(C)(C(=O)NCCc2ccccn2)CC3)c1 (stereo not given)	NIH3T3 tox inconclusive, HEK293 tox 100µM
O=C(c1ccc(-c2ccco2)cc1)N1CCOc2ccc(CN3CCN(c4ccccn4)CC3)cc2C1	none
